These results are taken from PubChem BioAssay (NCATS).

Records with an inconclusive call do not appear. Unmarked numbers belong to inactive results. Calls of active or inactive are those of the source. Calls come from the whole dose curve; as a rule, active = well fitted cell-killing curve with a large enough effect; inconclusive = small, poorly fitted or top-dose-only effect, or effect the other way; inactive = no such curve, though single readings can be large or run the other way.
Potency is the fitted concentration of half-maximal effect.

The first assay in a line: Quantitative High-Throughput drug screen in 47 multiple myeloma cell lines against the NCATS MIPE library collection: XG1_PLB cell viability assay (AID 1919866). Note: nearly all actives have a fitted effect of over 35% in size. Particulars: CellTiter-Glo ATP, 48 h; series mostly up to 45.8 µM; viability: at the top concentration. In short, it runs like this: (§1)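 Readout: median RLU from CellTiter-Glo after 5 min at room temperature. Preceding step was 48 h drug treatment of 500 cells/well at 37 °C, 5% CO2, with DMSO-only and media-only control wells.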
A general note: Cellular ATP, detected with luciferase, serves as a proxy for viable cell number.
As usually defined, the viability is a read-out of living cells in per cent, often relative to untreated cells. As to `O=C(C=Cc1c(C(=O)O)[nH]c2cc(Cl)cc(Cl)c12)Nc1ccccc1`, the “viability” value is 128%.

Consider `C[C@@H]1CN(CC(=O)Nc2ccc3c(c2)Cc2cccc(-c4cc(=O)cc(N5CCOCC5)o4)c2S3)C[C@H](C)O1`, for which the Potency was 5.9 µM (active).

For the compound `O=C(O)Cn1nnc(-c2cc(N3CCC(Oc4cc(F)ccc4Br)CC3)no2)n1`, the “viability” value is 105%.

In the case of `COc1cc2c(Nc3ccc(NC(=O)c4ccccc4)cc3)ncnc2cc1OCCCN1CCOCC1`, the Potency is 20.9 µM (active).

For `CCCCCCCCCC(=O)N[C@@H](Cc1c[nH]c2ccccc12)C(=O)N[C@H](CC(N)=O)C(=O)N[C@@H](CC(=O)O)C(=O)N[C@@H]1C(=O)NCC(=O)N[C@@H](CCCN)C(=O)N[C@@H](CC(=O)O)C(=O)N[C@H](C)C(=O)N[C@@H](CC(=O)O)C(=O)NCC(=O)N[C@H](CO)C(=O)N[C@@H]([C@@H](C)CC(=O)O)C(=O)N[C@@H](CC(=O)c2ccccc2N)C(=O)O[C@@H]1C`, the “viability” value is 105%.

As for `COC(=O)C1=C(C)NC(C)=C(C(=O)OCCN2CCN(C(c3ccccc3)c3ccccc3)CC2)C1c1cccc([N+](=O)[O-])c1` (centres undefined), the “viability” value was 120%.

The next assay in a line: Quantitative High-Throughput drug screen in 47 multiple myeloma cell lines against the NCATS MIPE library collection: VP6_DJ cell viability assay (AID 1919867).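 For viability (% of DMSO): 100% = DMSO-only wells and 0% = wells with media alone.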 Note: nearly all actives have a fitted effect of over 40% in size. Particulars: ATP luminescence, 48 h; series mostly up to 45.8 µM; viability (% of DMSO): at the top concentration. In short, it runs like this: as §1
For `CCNC(=O)Nc1ccc2ncc(Nc3ccc(C)cc3)nc2n1`, the Potency is 0.662 µM (active).

Take `NC(=O)c1cccc2cn(-c3ccc([C@@H]4CCCNC4)cc3)nc12`: the Potency is 18.7 µM (active).

Take `O=C(c1cncc(Br)c1)N1CCC(N2CCCC2)CC1`: the “viability (% of DMSO)” value is 129%.

On to `COc1cc(C(C)C)c2c(c1)S(=O)(=O)N(COc1cc(=O)n3cccc(OCCN4CCCCC4)c3n1)C2=O`, for which the Potency is 16.6 µM (active).

On to `C[C@@H]1COC(Nc2ccc3ncnc(Nc4ccc(OCc5nccs5)c(Cl)c4)c3c2)=N1`, for which the Potency was 3.72 µM (active).

`CN(C1CCc2c(c3ccccc3n2CC(=O)O)C1)S(=O)(=O)c1ccc(F)cc1` (centres undefined): the Potency is 0.0743 µM (active).

On to `CC(=O)c1c(C)c2cnc(Nc3ccc(N4CCNCC4)cn3)nc2n(C2CCCC2)c1=O`, for which the Potency was 18.7 µM (active).

In the case of `COc1ccc(OC)c(-c2nnc3ccc(-c4ccc(OC)c(O[C@@H]5CCOC5)c4)nn23)c1`, the Potency was 6.62 µM (active).

Turning to `CC(C)c1ccccc1Cc1cc(C(=O)Nc2ccc(S(=O)(=O)c3ccccc3C(C)(C)C)cc2)c(O)c(O)c1O`, the Potency is 5.26 µM (active).

`COc1cc(Nc2ncc(F)c(Nc3ccc4c(n3)N(COP(=O)(O)O)C(=O)C(C)(C)O4)n2)cc(OC)c1OC`: the Potency was 1.48 µM (active).

Turning to `Cc1c(NC(=O)OC[C@@H]2COCCN2)cn2ncnc(Nc3ccc4c(cnn4Cc4cccc(F)c4)c3)c12`, the Potency was 1.87 µM (active).

In the case of `Nc1ccc(S(=O)(=O)Nc2ncccn2)cc1`, the “viability (% of DMSO)” value was 137%.

As to `COc1cc(C)c(Sc2cnc(NC(=O)c3ccc(CNC(C)C(C)C)cc3)s2)cc1C(=O)N1CCN(C(C)=O)CC1` (centres undefined), the Potency was 7.43 µM (active).

Consider `O=C(C=Cc1c(C(=O)O)[nH]c2cc(Cl)cc(Cl)c12)Nc1ccccc1`, for which the “viability (% of DMSO)” value was 107%.

Turning to `Cc1ccc2nc(NC(=O)CSc3nc4c(c(=O)n3-c3ccccc3)SCC4)sc2c1`, the Potency was 9.35 µM (active).

For the compound `C[C@@H]1CN(CC(=O)Nc2ccc3c(c2)Cc2cccc(-c4cc(=O)cc(N5CCOCC5)o4)c2S3)C[C@H](C)O1`, the Potency was 16.6 µM (active).

As for `COc1cccc(Nc2c(C(N)=O)cnc3c(C)cc(S(=O)(=O)c4cccc(C(=O)N(C)C)c4)cc23)c1`, the “viability (% of DMSO)” value is 118% [at 23.2 µM].

For the compound `Cc1coc2c1C(=O)C(=O)c1c-2ccc2c1CCCC2(C)C`, the Potency was 20.9 µM (active).

On to `O=C(O)Cn1nnc(-c2cc(N3CCC(Oc4cc(F)ccc4Br)CC3)no2)n1`, for which the “viability (% of DMSO)” value is 139%.

`COc1cc2c(Nc3ccc(NC(=O)c4ccccc4)cc3)ncnc2cc1OCCCN1CCOCC1`: the Potency was 14.8 µM (active).

In the case of `CN(C)c1nc(Cc2ccc(NC(=O)c3ccc4ccccc4c3)cc2)nc(Cl)c1CC(=O)O`, the “viability (% of DMSO)” value is 101%.

Take `CN(C)CC(C)(C)CNc1nn2c(-c3ccccc3)nnc2cc1C1CCC1`: the Potency is 10.5 µM (active).

Consider `COC(=O)C1=C(C)NC(C)=C(C(=O)OCCN2CCN(C(c3ccccc3)c3ccccc3)CC2)C1c1cccc([N+](=O)[O-])c1` (centres undefined), for which the Potency is 4.18 µM (active).
